The values below come from PubChem BioAssay (EPA / NIEHS).

Calls of active or inactive are those of the source. Rule for the calls: active = hit-call score of the fitted dose curve at least 0.9, where 1 is the maximum; inactive = score below 0.9.

What all share (conditions): mRNA level, 48 h; actives raise or lower the signal
Read-out in assay [1]: MYC, MYC (gene 4609)
Briefly: LTEA_HepaRG_MYC: Life Technologies and Expression Analysis (LTEA) Assay for MYC using HepaRG (AID 2283518). A digest of the protocol:
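HepaRG, ~100,000 cells/well, collagen I; 48 h plating; serum-free induction medium; 48 h dosing, duplicate, 100 uM top, half-log, 0.5% DMSO; total RNA → qRT-PCR MYC; gain/loss fit vs DMSO.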

Read-out in assay [2]: matrix metalloproteinase-3 (MMP3), MMP3 (gene 4314)
In words: LTEA_HepaRG_MMP3: Life Technologies and Expression Analysis (LTEA) Assay for matrix metalloproteinase-3 (MMP3) using HepaRG (AID 2283519). In outline:
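HepaRG, human; 48 h dosing, 8 conc. (max 100 uM, half-log), duplicate, 0.5% DMSO. Readout: MMP3 transcript by Fluidigm TaqMan qRT-PCR, ACTB/GAPDH/POLR2A-normalised. Gain or loss fitted vs DMSO.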

Read-out in assay [3]: Paternally Expressed 10 (PEG10), PEG10 (gene 23089)
In words: LTEA_HepaRG_PEG10: Life Technologies and Expression Analysis (LTEA) Assay for Paternally Expressed 10 (PEG10) using HepaRG (AID 2283520). In outline:
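HepaRG, 48 h post-plating → serum-free induction medium → 48 h chemical exposure (duplicate, 8-pt, max 100 uM, half-log, 0.5% DMSO) → lysis in RLT → TaqMan qRT-PCR for PEG10, ACTB/GAPDH/POLR2A normalisation.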

Read-out in assay [4]: Protein phosphatase 2A (PPP2R4), PTPA (gene 5524)
Briefly: LTEA_HepaRG_PPP2R4: Life Technologies and Expression Analysis (LTEA) Assay for Protein phosphatase 2A (PPP2R4) using HepaRG (AID 2283522). A digest of the protocol: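 Readout is PPP2R4 transcript level by microfluidic qRT-PCR after 48 h chemical treatment of human HepaRG liver cells. Concentrations spanned 100 uM downward in half-log steps; gain or loss of signal was fitted relative to DMSO.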

Read-out in assay [5]: Phosphatase and tensin (PTEN), PTEN (gene 5728)
Briefly: LTEA_HepaRG_PTEN: Life Technologies and Expression Analysis (LTEA) Assay for Phosphatase and tensin (PTEN) using HepaRG (AID 2283523). A digest of the protocol:
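Read-out is PTEN transcript level by multiplexed TaqMan qRT-PCR after 48 h chemical treatment of human HepaRG cultures in serum-free induction medium. Concentrations spanned 100 uM downward in half-log steps, 0.5% DMSO throughout; activity fitted in both directions against vehicle.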

Read-out in assay [6]: solute carrier (SLC22A1), SLC22A1 (gene 6580)
In words: LTEA_HepaRG_SLC22A1: Life Technologies and Expression Analysis (LTEA) Assay for solute carrier (SLC22A1) using HepaRG (AID 2283524). A digest of the protocol:
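HepaRG (human liver line), 48 h dosing in serum-free induction medium; 8 conc., half-log down from 100 uM, 0.5% DMSO vehicle, duplicates. Endpoint: SLC22A1 mRNA, qRT-PCR, housekeeping-normalized; gain/loss fit vs DMSO.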

Read-out in assay [7]: Pyruvate Dehydrogenase Kinase 4 (PDK4), PDK4 (gene 5166)
Briefly: LTEA_HepaRG_PDK4: Life Technologies and Expression Analysis (LTEA) Assay for Pyruvate Dehydrogenase Kinase 4 (PDK4) using HepaRG (AID 2283525). In outline:
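In this multiplexed human HepaRG expression assay, cells are treated 48 h with test chemicals across an eight-point range starting at 100 uM. PDK4 mRNA changes, normalized to ACTB/GAPDH/POLR2A, are fitted in both directions relative to vehicle.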

Read-out in assay [8]: NAD(P)H dehydrogenase [quinone] 1 (NQO1), NQO1 (gene 1728)
Briefly: LTEA_HepaRG_NQO1: Life Technologies and Expression Analysis (LTEA) Assay for NAD(P)H dehydrogenase [quinone] 1 (NQO1) using HepaRG (AID 2283526). In outline:
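HepaRG, 48 h post-plating → serum-free induction medium → test chemical 48 h (duplicate, 100 uM top, half-log x8, 0.5% DMSO) → RNA isolation → qRT-PCR, ACTB/GAPDH/POLR2A normalization; bidirectional curve fit vs DMSO baseline.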

Read-out in assay [9]: Nuclear factor erythroid 2-related factor 2 (Homo sapiens) (UniProt Q16236)
In words: LTEA_HepaRG_NFE2L2: Life Technologies and Expression Analysis (LTEA) Assay for Nuclear factor erythroid 2-related factor 2 (NFE2L2) Transcription Factor using HepaRG (AID 2283527). A digest of the protocol: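 Transcript level of NFE2L2 is the read-out, measured by microfluidic TaqMan qRT-PCR and normalized to three housekeeping genes. Human HepaRG cultures received test chemical for 48 h at up to 100 uM in half-log steps. Gain or loss of signal is fitted relative to 0.5% DMSO.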

Read-out in assay [10]: succinate dehydrogenase complex iron sulfur subunit B (SDHB), SDHB (gene 6390)
Briefly: LTEA_HepaRG_SDHB: Life Technologies and Expression Analysis (LTEA) Assay for succinate dehydrogenase complex iron sulfur subunit B (SDHB) using HepaRG (AID 2283528). A digest of the protocol: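 SDHB transcript level read by TaqMan qRT-PCR, housekeeping-normalised (ACTB, GAPDH, POLR2A), after 48 h chemical treatment of plated HepaRG cells; eight concentrations top 100 uM, half-log steps, 0.5% DMSO, duplicates; fitted both directions against DMSO.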

Read-out in assay [11]: Signal transducer and activator of transcription 3 (Homo sapiens) (UniProt P40763)
Briefly: LTEA_HepaRG_STAT3: Life Technologies and Expression Analysis (LTEA) Assay for Signal transducer and activator of transcription (STAT3) using HepaRG (AID 2283529). A digest of the protocol: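 Read-out is STAT3 mRNA level by qRT-PCR, normalized to three housekeeping genes, in human HepaRG liver cells treated for 48 h. Concentrations ran from 100 uM downward in half-log steps; curves were fitted for gain or loss relative to 0.5% DMSO.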

Read-out in assay [12]: solute carrier (SLCO1B1), SLCO1B1 (gene 10599)
Briefly: LTEA_HepaRG_SLCO1B1: Life Technologies and Expression Analysis (LTEA) Assay for solute carrier (SLCO1B1) using HepaRG (AID 2283530). In outline: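 HepaRG, serum-free induction medium, 48 h dosing, 8-pt half-log from 100 uM, 0.5% DMSO vehicle, duplicates. Readout: SLCO1B1 mRNA, qRT-PCR, ACTB/GAPDH/POLR2A normalization; up or down fit vs DMSO.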

Read-out in assay [13]: sulfotransferase 2A1 (SULT2A1), SULT2A1 (gene 6822)
In words: LTEA_HepaRG_SULT2A1: Life Technologies and Expression Analysis (LTEA) Assay for sulfotransferase 2A1 (SULT2A1) using HepaRG (AID 2283531). A digest of the protocol:
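Transcript levels of SULT2A1, quantified by qRT-PCR and normalized to three housekeeping genes, serve as the readout. Human HepaRG cultures receive test chemicals for 48 h at up to 100 uM in half-log steps, with 0.5% DMSO vehicle.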

Read-out in assay [14]: Transforming Growth Factor (TGFA), TGFA (gene 7039)
Briefly: LTEA_HepaRG_TGFA: Life Technologies and Expression Analysis (LTEA) Assay for Transforming Growth Factor (TGFA) using HepaRG (AID 2283532). In outline: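 HepaRG (human liver line), 48 h exposure, 8 conc. half-log down from 100 uM, 0.5% DMSO vehicle, duplicates; serum-free induction medium. TGFA mRNA by TaqMan qRT-PCR, ACTB/GAPDH/POLR2A normalization; gain/loss fit vs DMSO.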

Read-out in assay [15]: Transforming Growth Factor (TGFB1), TGFB1 (gene 7040)
In words: LTEA_HepaRG_TGFB1: Life Technologies and Expression Analysis (LTEA) Assay for Transforming Growth Factor (TGFB1) Transporter using HepaRG (AID 2283533). In outline: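 HepaRG, 48 h post-plating, switched to serum-free induction medium; chemicals 100 uM top, half-log, 8 pts, 0.5% DMSO, dup; 48 h exposure; RNA → Fluidigm TaqMan qRT-PCR; norm ACTB/GAPDH/POLR2A; bidirectional fit vs DMSO.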

Read-out in assay [16]: TIMP1, TIMP1 (gene 7076)
In words: LTEA_HepaRG_TIMP1: Life Technologies and Expression Analysis (LTEA) Assay for TIMP1 using HepaRG (AID 2283534).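 Note: TaqMan qRT-PCR signal normalized to ACTB GAPDH and POLR2A housekeeping genes.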 In outline: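 Readout is TIMP1 mRNA level measured by qRT-PCR and normalized to three housekeeping genes. Human HepaRG cells were treated for 48 h in duplicate at eight concentrations up to 100 uM (0.5% DMSO); gain or loss fitted against DMSO.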

Read-out in assay [17]: Tumor necrosis factor receptor 1 (TNFRSF1A), TNFRSF1A (gene 7132)
Briefly: LTEA_HepaRG_TNFRSF1A: Life Technologies and Expression Analysis (LTEA) Assay for Tumor necrosis factor receptor 1 (TNFRSF1A) using HepaRG (AID 2283535). In outline:
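Read-out is TNFRSF1A transcript level by TaqMan qRT-PCR, normalized to three housekeeping genes, scored as gain or loss of signal versus 0.5% DMSO. Human HepaRG cells received test chemicals for 48 h at up to 100 uM (half-log series).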

Read-out in assay [18]: Thyroid Hormone Responsive (THRSP), THRSP (gene 7069)
In words: LTEA_HepaRG_THRSP: Life Technologies and Expression Analysis (LTEA) Assay for Thyroid Hormone Responsive (THRSP) using HepaRG (AID 2283536). In outline:
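mRNA induction or loss relative to 0.5% DMSO vehicle was fitted bidirectionally across an eight-point curve whose highest exposure was 100 uM. Human HepaRG liver cells received chemicals in duplicate over 48 h before RNA extraction.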

Read-out in assay [19]: Cellular tumor antigen p53 (Homo sapiens) (UniProt P04637)
Briefly: LTEA_HepaRG_TP53: Life Technologies and Expression Analysis (LTEA) Assay for Tumor Protein P53 (TP53) using HepaRG (AID 2283537). In outline:
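TP53 transcript measured by qRT-PCR, normalized to three housekeeping genes, after 48 h treatment of human HepaRG cultures with chemicals from 100 uM downward in half-log steps (0.5% DMSO vehicle, serum-free induction medium). Up- or down-regulation fitted against DMSO.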

Read-out in assay [20]: Nuclear factor NF-kappa-B p105 subunit (Homo sapiens) (UniProt P19838)
Briefly: LTEA_HepaRG_NFKB1: Life Technologies and Expression Analysis (LTEA) Assay for Nuclear Factor Kappa B Subunit 1 (NFKB1) using HepaRG (AID 2283521).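 Note: differentiated human HepaRG liver cells in serum-free induction medium.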 In outline:
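NFKB1 transcript was measured by TaqMan qRT-PCR on Fluidigm arrays, normalised to three housekeeping genes and fitted in both directions against 0.5% DMSO. HepaRG cells were dosed in duplicate for 48 h in serum-free induction medium, eight half-log steps from 100 uM.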

Nuclear factor erythroid 2-related factor 2 (Homo sapiens), sequence (Q16236 whole entry, looked up): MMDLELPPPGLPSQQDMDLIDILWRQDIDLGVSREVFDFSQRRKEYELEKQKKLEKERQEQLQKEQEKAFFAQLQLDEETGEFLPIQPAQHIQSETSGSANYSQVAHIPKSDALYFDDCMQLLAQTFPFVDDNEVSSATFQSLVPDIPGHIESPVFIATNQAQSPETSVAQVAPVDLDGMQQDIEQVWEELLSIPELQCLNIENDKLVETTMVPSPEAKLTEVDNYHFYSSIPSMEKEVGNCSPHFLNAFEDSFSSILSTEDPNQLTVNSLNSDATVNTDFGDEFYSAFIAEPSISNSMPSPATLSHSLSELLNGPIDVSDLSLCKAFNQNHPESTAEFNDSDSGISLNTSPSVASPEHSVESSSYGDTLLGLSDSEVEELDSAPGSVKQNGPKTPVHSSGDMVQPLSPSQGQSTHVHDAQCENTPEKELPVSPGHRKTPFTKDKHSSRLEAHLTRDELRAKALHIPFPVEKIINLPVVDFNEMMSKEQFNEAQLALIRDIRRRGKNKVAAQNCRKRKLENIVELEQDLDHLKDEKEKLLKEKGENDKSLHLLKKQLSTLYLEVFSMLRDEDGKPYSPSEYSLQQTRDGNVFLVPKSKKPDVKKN
Signal transducer and activator of transcription 3 (Homo sapiens), sequence (P40763 whole entry, looked up): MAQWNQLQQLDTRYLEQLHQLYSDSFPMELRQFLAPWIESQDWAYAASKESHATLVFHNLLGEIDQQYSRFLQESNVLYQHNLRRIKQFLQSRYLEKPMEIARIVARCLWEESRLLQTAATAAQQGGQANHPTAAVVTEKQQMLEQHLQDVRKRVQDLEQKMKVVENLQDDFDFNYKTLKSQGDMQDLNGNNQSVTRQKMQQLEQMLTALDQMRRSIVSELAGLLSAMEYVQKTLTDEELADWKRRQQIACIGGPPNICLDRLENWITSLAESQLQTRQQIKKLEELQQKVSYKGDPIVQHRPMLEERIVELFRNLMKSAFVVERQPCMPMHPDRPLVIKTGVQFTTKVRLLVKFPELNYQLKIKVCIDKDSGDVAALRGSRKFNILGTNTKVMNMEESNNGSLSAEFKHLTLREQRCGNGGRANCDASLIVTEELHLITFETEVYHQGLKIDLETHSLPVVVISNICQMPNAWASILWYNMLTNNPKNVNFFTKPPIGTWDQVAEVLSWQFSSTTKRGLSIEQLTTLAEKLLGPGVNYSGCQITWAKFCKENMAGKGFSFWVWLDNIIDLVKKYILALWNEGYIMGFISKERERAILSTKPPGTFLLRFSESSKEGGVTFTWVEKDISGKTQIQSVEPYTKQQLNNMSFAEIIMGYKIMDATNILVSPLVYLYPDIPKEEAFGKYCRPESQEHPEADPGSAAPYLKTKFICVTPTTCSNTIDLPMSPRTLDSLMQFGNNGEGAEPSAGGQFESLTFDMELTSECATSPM
Cellular tumor antigen p53 (Homo sapiens), sequence (P04637 whole entry, looked up): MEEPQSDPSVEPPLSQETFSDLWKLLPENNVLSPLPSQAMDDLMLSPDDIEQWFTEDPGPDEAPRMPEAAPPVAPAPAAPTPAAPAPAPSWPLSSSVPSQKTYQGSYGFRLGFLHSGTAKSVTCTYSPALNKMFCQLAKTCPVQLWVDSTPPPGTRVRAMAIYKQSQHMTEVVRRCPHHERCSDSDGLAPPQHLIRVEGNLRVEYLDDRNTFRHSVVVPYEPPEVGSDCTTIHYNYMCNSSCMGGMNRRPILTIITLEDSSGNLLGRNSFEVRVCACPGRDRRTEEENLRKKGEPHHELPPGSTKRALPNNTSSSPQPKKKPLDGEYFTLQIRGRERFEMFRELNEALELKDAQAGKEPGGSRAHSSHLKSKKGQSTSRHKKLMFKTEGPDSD
Nuclear factor NF-kappa-B p105 subunit (Homo sapiens), sequence (P19838 whole entry, looked up): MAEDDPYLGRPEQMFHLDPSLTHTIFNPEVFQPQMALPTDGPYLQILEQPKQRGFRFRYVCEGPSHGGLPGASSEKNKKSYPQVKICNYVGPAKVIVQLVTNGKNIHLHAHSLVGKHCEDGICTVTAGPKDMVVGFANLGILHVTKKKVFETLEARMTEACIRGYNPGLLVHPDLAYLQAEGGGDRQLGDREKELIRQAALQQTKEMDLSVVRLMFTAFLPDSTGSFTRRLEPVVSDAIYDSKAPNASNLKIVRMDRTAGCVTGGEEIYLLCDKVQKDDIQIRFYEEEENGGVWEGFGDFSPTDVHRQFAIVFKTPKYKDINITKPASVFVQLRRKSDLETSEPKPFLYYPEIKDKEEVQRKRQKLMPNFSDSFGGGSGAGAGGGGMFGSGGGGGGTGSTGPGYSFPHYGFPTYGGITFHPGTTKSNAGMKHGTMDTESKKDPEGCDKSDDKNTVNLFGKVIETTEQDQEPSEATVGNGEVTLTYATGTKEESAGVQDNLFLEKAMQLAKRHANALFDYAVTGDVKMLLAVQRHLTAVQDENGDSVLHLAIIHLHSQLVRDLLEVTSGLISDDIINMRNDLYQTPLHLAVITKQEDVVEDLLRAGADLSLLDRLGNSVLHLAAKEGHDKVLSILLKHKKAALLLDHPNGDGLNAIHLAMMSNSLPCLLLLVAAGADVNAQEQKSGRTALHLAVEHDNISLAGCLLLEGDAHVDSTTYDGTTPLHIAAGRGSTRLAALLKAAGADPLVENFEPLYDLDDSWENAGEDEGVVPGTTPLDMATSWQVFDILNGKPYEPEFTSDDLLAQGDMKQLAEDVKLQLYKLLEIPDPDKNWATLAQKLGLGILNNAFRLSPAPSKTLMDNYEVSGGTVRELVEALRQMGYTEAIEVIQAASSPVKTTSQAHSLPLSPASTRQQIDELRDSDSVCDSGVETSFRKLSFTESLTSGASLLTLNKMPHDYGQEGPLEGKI

For `Oc1ccccc1O`, the call in assay [1], in assay [2], in assay [3], in assay [4], in [5] and in assay [6] was inactive. The molecule was called inactive in assay [7], in [8], in assay [9], in [10], in assay [11] and in assay [12]. Besides, the molecule was classed as inactive in assay [13], in assay [14], in assay [15], in assay [16], in assay [17] and in [18]. In assay [19], the molecule was classed as inactive.
With `CC(=O)OC1CC(C)OC(C)O1` (stereo not drawn), the outcome in [1], in assay [3], in [20], in [4], in assay [5] and in [6] was inactive. For the same molecule, the molecule was called inactive in [7], in assay [8], in [9], in assay [10], in assay [11] and in assay [12]. Also, the molecule was called inactive in [13], in [14], in assay [15], in assay [16], in assay [17] and in [18].
Turning to `CC(C)(O)c1ccc(CNC(=O)c2cccnc2Oc2ccc(F)cc2)cc1`, the molecule was classed as inactive in assay [1], in assay [3], in assay [4], in assay [5], in assay [6] and in assay [7]. The molecule was classed as inactive in assay [8], in assay [9], in [10], in assay [11], in assay [12] and in [13]. The call in assay [14], in assay [15], in assay [16], in assay [17], in assay [18] and in assay [19] was inactive. In addition, the AC50 in [2] was 73.2 µM (active).
In the case of `NC1CCCCC1`, the molecule was called inactive in assay [1], in [3], in [4], in [5], in [6] and in assay [7]. The call in assay [8], in [9], in assay [10], in [11], in assay [12] and in assay [13] was inactive. The result in assay [14], in assay [15], in assay [16], in [17] and in assay [18] was inactive.

One may read the AC50 as the concentration giving half of the maximal activity seen.
